High-throughput results: PubChem, National Center for Advancing Translational Sciences (NCATS)
Rango complex inh = prevents formation of the Rango-importin beta complex; AID 540263; 340,000 tested, 0.031% active; Potency, µM (titrated, usually from 92.2 µM), for the others: at the top dose inhibition of complex formation; Q14974; Rango CFP/YFP FRET sensor + importin beta, 45 min;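 note: potency is the fitted concentration of half-maximal effect; 0% = DMSO wells and 100% = buffer wells lacking importin beta; nearly all actives have a fitted effect of over 15% in size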
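FRET biosensor Rango (snurportin 1 IBB between N-terminal EYFP and C-terminal Cerulean), 50 nM in PBS/1 mM DTT/0.02% Tween-20/0.1% BSA, preincubated 5 min RT with compound; 0.125 microM importin beta added, 45 min RT, CFP/YFP FRET ratio read.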
TSG101-PTAP inh = blocks PTAP/TSG101 interaction to inhibit HIV-1 budding; Q99816; Fluorescence polarization, FITC-PTAP peptide / Tsg101 binding; Potency, µM (top dose mostly 115 µM), for the others: top-dose activity change, negative = inhibition, most hits filed as inhibitors; 340,000 tested, under 10 active; AID 493005; active = well fitted inhibition curve with a large enough effect in the main read-out, with a control signal flat, not every such curve was filed as active; inconclusive = small, poorly fitted or top-dose-only effect, or effect the other way, or a change in a side signal; inactive = no such curve, though single readings can be large or run the other way; note: potency is the fitted concentration of half-maximal effect; % of control where 0% means no effect
Target sequence (Q99816 whole entry, looked up): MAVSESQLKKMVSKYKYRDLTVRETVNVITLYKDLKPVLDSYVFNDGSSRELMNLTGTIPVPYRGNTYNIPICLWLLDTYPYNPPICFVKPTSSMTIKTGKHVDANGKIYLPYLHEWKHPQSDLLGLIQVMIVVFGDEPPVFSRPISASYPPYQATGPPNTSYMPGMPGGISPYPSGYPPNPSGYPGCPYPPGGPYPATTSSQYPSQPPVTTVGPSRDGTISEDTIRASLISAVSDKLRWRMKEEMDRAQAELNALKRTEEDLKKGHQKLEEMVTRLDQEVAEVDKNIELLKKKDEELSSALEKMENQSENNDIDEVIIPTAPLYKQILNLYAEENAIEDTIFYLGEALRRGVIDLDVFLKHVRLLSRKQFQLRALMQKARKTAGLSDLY
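Fluorescence polarization binding of Tsg101 binding domain (10 uM final) to FITC-labeled PTAP peptide (50 nM final) in HEPES pH 7.5 buffer with NaCl, Tween 20, EDTA, TCEP. Compounds added before peptide; binding 20 min at RT.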
DRD3 agonist = D3 dopamine receptor (human) agonism; P35462; D3R DiscoveRx beta-arrestin cells, luminescence, 90 min; 410,000 tested, 0.58% active; AID 652048; max activation, %; in the data active = max activation above about 30%; note: 0% is about no effect
Target sequence (P35462 whole entry, looked up): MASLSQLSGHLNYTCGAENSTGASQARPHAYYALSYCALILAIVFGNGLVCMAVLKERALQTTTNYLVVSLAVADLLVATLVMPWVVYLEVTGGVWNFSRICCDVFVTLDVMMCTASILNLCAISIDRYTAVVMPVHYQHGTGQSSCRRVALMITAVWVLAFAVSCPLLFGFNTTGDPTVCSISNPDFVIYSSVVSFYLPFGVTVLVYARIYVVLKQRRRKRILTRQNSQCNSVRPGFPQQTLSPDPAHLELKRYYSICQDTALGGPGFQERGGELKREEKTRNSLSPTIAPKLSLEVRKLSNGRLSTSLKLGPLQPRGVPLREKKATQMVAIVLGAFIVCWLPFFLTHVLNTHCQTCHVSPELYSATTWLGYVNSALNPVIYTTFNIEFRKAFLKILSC
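Agonist mode: compounds and dopamine controls were applied to plated cells for 90 min at 37 degrees C after an overnight attachment at 1500 cells/well. Luminescent read-out followed 30 - 60 minutes at room temperature with DiscoveRx detection reagent.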
Rango dissoc inh = prevents RanGTP from dissociating the Rango-importin beta complex; AID 540253; Potency, µM (doses to about 46.1 µM), for the others: top-dose activity change, negative = inhibition; O95149+P62826; 340,000 tested, 0.071% active; Biochemical FRET Rango-importin beta, RanGTP-induced dissociation; note: potency is the fitted concentration of half-maximal effect; % of control where 0% means no effect; nearly all actives have a fitted effect of over 45% in size
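FRET read at 45 min, room temperature: inhibitors block the CFP/YFP signal rise when RanGTP (0.6 uM Ran, 2 mM GTP, 0.2 uM RCC1) frees Rango (0.1 uM) from importin beta (0.25 uM). Pre-read after 5 min compound exposure flags interference.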
MmCpn inh = inhibitors of Methanococcus maripaludis chaperonin TRiC (MmCpn); Potency, µM (top dose mostly 76.9 µM), inactives show top-dose activity, negative = inhibition, usual class: inhibitors; 330,000 tested, 0.031% active; purified Mm-Cpn ATPase, ADP Transcreener TR-FRET; active = well fitted inhibition curve with a large enough effect; inconclusive = small, poorly fitted or top-dose-only effect; note: potency is the fitted concentration of half-maximal effect; % is set by controls: 0 for no effect and ±100 for the full control effect; nearly all actives have a fitted effect of over 80% in size
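Purified archaeal Mm-CPN (25nM final) preincubated 10 min at 37degC with compound, then 10uM ATP for 30 min at 37degC; ADP measured by HTRF Transcreener TR-FRET; buffer 30 mM TRIS pH 7.4, 100mM KCl, 5mM MgCl2, 1mM DTT.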
D3 antag = antagonists of human D3 dopamine receptor; AID 652054; max response, negative = inhibition, %; P35462; D3R cells, DiscoveRx beta-arrestin luminescence, antagonist mode; hits give low values; 360,000 tested, 2.5% active; in the data active = max response below about -50%; inconclusive = no clear call, values can overlap the other calls; note: % is set by controls: 0 for no effect and ±100 for the full control effect
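Cells expressing the human receptor were seeded at 1500 cells/well, incubated overnight at 37 degrees C in 5% CO2, then exposed to library compounds with dopamine controls for 90 minutes at 37 degrees C before luminescent detection.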
* hit, by the source's call; ? = inconclusive; . = no result shown; ! = repeats disagree. Only some compounds are listed: those with a hit (about 2.9% of all), similar ones and a draw of the others. Unless noted, calls come from the whole dose curve.

SMILES | Rango complex inh | TSG101-PTAP inh | DRD3 agonist | Rango dissoc inh | MmCpn inh | D3 antag
CC(NC(=S)NCCc1ccccc1)C(c1cccs1)N1CCN(Cc2ccccc2)CC1 (stereo not given) | -1% | -1% | -13 | -23% | 1% | -79*
O=C(/C=C/c1ccccc1Cl)Nc1nc(-c2cccs2)ns1 | . | . | 12 | . | . | .
NC(=O)c1nn2c(C(F)(F)F)cc(-c3ccc(Br)cc3)nc2c1Cl | . | . | -2 | . | . | .
COc1ccc(CCNC(=O)CCn2c(=O)c3ccccc3n(Cc3ccccc3)c2=O)cc1OC | . | . | 5 | . | . | .
CN(CC(=O)Nc1cc(S(=O)(=O)N2CCCC2)ccc1Cl)Cc1ccc2c(c1)OCO2 | 0% | -5% | -19 | 27% | 0% | -28
CC[C@@]1(C(=O)OC)N[C@H](CN(C)S(=O)(=O)c2ccc(C(C)(C)C)cc2)[C@@H]2C(=O)N(C)C(=O)[C@@H]21 | 1% | 2% | 41* | -13% | 0% | 29
CCc1ccc(CNC(=O)CCCn2ccc3cc(S(=O)(=O)N4CCCC4)ccc32)cc1 | . | . | -5 | . | . | .
CN1C(=O)/C(=C/c2cccc(Cl)c2)Sc2ccc(C(=O)N3CCCC3)cc21 | -3% | -4% | 39* | -11% | -1% | 23
S=c1[nH]nc(-c2cc(-c3ccccc3)n[nH]2)n1/N=C/c1ccc(Cl)cc1 | 0% | 0% | -17 | -18% | 0% | -55*
COc1cc(/C=C/c2cc(OC(C)=O)c3ccccc3n2)c(OC(C)=O)c([N+](=O)[O-])c1 | 5% | -5% | -13 | -7% | -1% | -82*
CCc1nc2c(OCc3ccccc3C)cccn2c1N(C)C(=O)C(C)C | . | . | -19 | . | . | -78*
COc1cc(CN2CCc3c([nH]c4ccccc34)C2)cc(OC)c1 | -4% | -1% | -16 | -1% | -1% | -68*
Cc1ccc(SCCOCCN2CCc3ccccc3C2)cc1 | 3% | -7% | -11 | 2% | 4% | -105*
O=C(Nc1nc2c(s1)CCCC2)c1ccc(S(=O)(=O)N2CCCc3ccccc32)cc1 | 2% | -14% | -15 | -6% | -10% | -19
Cn1c2c(c(=O)n(C)c1=O)C(c1cccc(O)c1)CC(=O)N2 (stereo not given) | . | . | 9 | . | . | .
O=C(Nc1cc(Cl)cc(Cl)c1)N1CCCN(Cc2ccccc2)CC1 | -4% | 1% | -32 | -1% | 7% | -80*
Cc1ccccc1CNC(=O)c1ccc(Cn2c(SCc3ccccc3)nc3cccnc32)cc1 | . | . | -21 | . | . | .
Cc1ccc2nc(-c3cc(NC(=O)/C=C/c4ccccc4)ccc3Cl)oc2c1 | . | . | -10 | . | . | .
CC(C)(C)OC(=O)NCCCCCNC(=O)c1nc[nH]c1C(=O)N1CCc2ccccc2C1 | -2% | -1% | 38* | 19% | 4% | 80
COc1ccc2[nH]c3c(c2c1)CCN1C(=O)C(CC(=O)NCC24CC5CC(CC(C5)C2)C4)C[C@H](C(=O)N(C(C)C)C(C)C)[C@@]31C (stereo not given in full) | -4% | -1% | 37* | 6% | 3% | -4
O=c1c(Br)ccc(Br)cc1Br | -5% | -4% | -31 | -24% | . | -114*
Cc1ccc(C(C)C)c(OCC(=O)NNC(=O)Nc2ccccc2)c1 | 0% | 7% | 3 | -2% | . | 1
CC1(Oc2cnc(Cl)c3ccccc23)CCN(Cc2ccc(-c3ccccn3)cc2)C1 (stereo not given) | . | . | -2 | . | . | 0
Cc1ccccc1OCCN1CCC(Cc2ccccc2)CC1 | 0% | 0% | -13 | 1% | -1% | -91*
OC(CNCC1COc2ccccc2O1)COc1ccc(Cl)cc1 (stereo not given) | -2% | 0% | 2 | 8% | -8% | -80*
SMILES | Rango complex inh | TSG101-PTAP inh | DRD3 agonist | Rango dissoc inh | MmCpn inh | D3 antag
CC(C)(C)n1nnnc1C(c1cccs1)N1CCN(C/C=C/c2ccccc2)CC1 (stereo not given) | . | . | -12 | . | . | -122*
CCCCN(C)C(=O)CN1C(=O)c2cccnc2Oc2ccc(Cl)cc21 | . | . | 7 | . | . | .
CCCNC(=O)C1(C)CCCN(C(=O)Cc2cccc(OC)c2)C1 (stereo not given) | . | . | 5 | . | . | 1
COc1cc(OC)cc(C(=O)N2CCC(N3CCN(c4ccccc4OC)CC3)CC2)c1 | 6% | -1% | 0 | -14% | -3% | -53*
COCCNC(=O)CCc1c(C)nc2c(c(C)nn2-c2ccc(C)cc2)c1C | 2% | 1% | 0 | 14% | 0% | 4
Cc1ccc(NC(=O)COC(=O)c2ccc(NC(=O)CC#N)cc2)cc1S(=O)(=O)N1CCOCC1 | -2% | -4% | -25 | -8% | 32µM* | -53*
CN(C)CC/C=C1/c2ccccc2Sc2c(O)cc(Cl)cc21 | 0% | -6% | -20 | 5% | 2% | ?
Cc1ccc(C)c(N(CC(=O)Nc2cc(Cl)ccc2Oc2ccccc2)S(C)(=O)=O)c1 | 0% | 0% | 1 | 2% | 0% | 0
CCN1CCN(C(=O)CN(CC)S(=O)(=O)c2ccc3ccccc3c2)CC1 | 0% | 5% | -15 | -3% | 1% | -13
C/C(=N\Nc1ccc([N+](=O)[O-])cc1)c1cc2ccccc2o1 | ? | -4% | -11 | ? | 0% | -25
COc1cc(Nc2c(C#N)cnc3cc(OCCCN4CCN(C)CC4)c(OC)cc23)c(Cl)cc1Cl | . | . | -11 | . | . | .
CCCCNCc1cc2ccccc2o1 | 1% | -8% | -12 | 17% | 1% | -51*
CCOC(=O)C(=CNc1ccc(-c2ccco2)c(Cl)c1)C(=O)OCC | -5% | -9% | 38* | -20% | -9% | 110
COc1ccc(-c2cc(-c3ccccc3)nc(N3CCCC3)n2)cc1OC | ? | -1% | 41* | -6% | -18% | 49
Cc1oc(-c2ccc(Cl)cc2)nc1CN1CCC(C(=O)N2CCN(Cc3ccccc3)CC2)CC1 | 1% | 0% | -6 | -5% | -1% | -77*
O=C(NCCN1CCC(n2c(=O)[nH]c3ccccc32)CC1)c1ccc(F)cc1 | . | . | -17 | . | . | -79*
CC(=O)N1CCc2c(sc(NC(=O)c3ccc([N+](=O)[O-])o3)c2C(N)=O)C1 | . | . | -9 | . | . | -91*
CCCCCc1cc(=O)oc2c(C(CCN3CCN(c4ccccc4)CC3)c3ccc4c(c3)OCO4)c(OC)cc(OC)c12 (stereo not given) | 0% | . | -41 | 2% | 0% | -69*
COc1ccccc1-c1sc2ccccc2c1-c1ccc(OCCN2CCCCC2)cc1 | 2% | -3% | -66 | -15% | ? | ?
CN1CCc2nc(SCC(=O)Nc3ccc(OC(F)(F)F)cc3)c(C#N)c(-c3cccs3)c2C1 | ? | -1% | -9 | ? | -4% | ?
O=C(O)c1cc(-c2c[nH]c3ccccc23)nc2ccc3ccccc3c12 | ? | 0% | -1 | -4% | 1% | -11
COc1ccccc1-c1noc(-c2ccc(N3CCN(C)CC3)c([N+](=O)[O-])c2)n1 | . | . | -29 | . | . | .
COc1cc(/C=C/CN2CCC(CO)(CC3CCCCO3)CC2)ccc1O (stereo not given) | -1% | 0% | -53 | -3% | 2% | -67*
Cc1ccc(OCC(=O)NCCN2CCCC2)cc1 | 0% | -7% | -1 | 15% | -1% | -21
Cc1nnc(N2CCN(c3ccccc3F)CC2)c2c1nnn2Cc1ccc(F)cc1 | . | . | 3 | . | . | .
Cc1ccc(NC(=O)NCCN2CCN(c3ccccc3)CC2)cc1Cl | -4% | -4% | -7 | 4% | 2% | -71*
